According to PubChem BioAssay (NCI):
The panel holds about 79,000 compounds, 15% with a hit somewhere; the sample as a whole holds those more often. Values without a mark were called inactive. The source made the active and inactive calls. Rule as the data show it: active = growth inhibition above about 70%; inactive = the rest.

Test: NCI Yeast Anticancer Drug Screen. Data for the mec2-1 strain (AID 157)
Conditions: S. cerevisiae mec2-1 strain, stronger effect = higher value
Procedure: Growth inhibition of yeast strains with defined genetic alterations is measured as a screen for potential anti-cancer activity. Selected strains with alterations in DNA damage repair or cell cycle control were exposed to compounds and growth inhibition was measured relative to vehicle treated controls. The strain used in this assay is mec2-1

[1] = at 5.0 µM (retest, dose inferred, filed as 0.5)
[2] = at 50.0 µM (retest, dose inferred, filed as 5.0)

In the case of CCOc1c(N=Nc2ccc(Cl)cc2)c(-c2ccccc2)nn1C(N)=S, the growth inhibition [1] is reported as -11%, the growth inhibition [2] is reported as 89% (active) and the growth inhibition (at 50.0 µM) is reported as 94.7% (active).

Molecule CC1=C(C(=O)Nc2ccccc2C)C(c2ccccc2F)C(C(=O)Nc2ccccc2C)=C(C)N1 has a growth inhibition [1] of 3%, a growth inhibition [2] of 8% and a growth inhibition (at 50.0 µM) of 41.9%.

For O=C(C1=Cc2ccccc2OC1)N1CCN(c2cccc(Cl)c2)CC1, the growth inhibition [1] was -6%, the growth inhibition [2] was 98% (active) and the growth inhibition (at 50.0 µM) was 35.9%.

With CC(C)(C)C(=O)CC(=O)C(F)(F)C(F)(F)C(F)(F)F.[Ag] the growth inhibition [1] was 99% (active), the growth inhibition [2] was 99% (active) and the growth inhibition (at 50.0 µM) was 93% (active).

In the case of Oc1ccc(N=Nc2ccccc2)c(O)c1.Oc1ccc(N=Nc2ccccc2)c(O)c1.[Cu], the growth inhibition [1] is reported as 16%, the growth inhibition [2] is reported as 98% (active) and the growth inhibition (at 50.0 µM) is reported as 98.2% (active).

With NC1c2ccccc2-c2ccc([N+](=O)[O-])cc21 (configuration not stated) the growth inhibition [1] was 4%, the growth inhibition [2] was -24% and the growth inhibition (at 50.0 µM) was -7.35%.

In the case of Clc1ccc([I+]c2cccs2)cc1, the growth inhibition [1] is reported as 51%, the growth inhibition [2] is reported as 99% (active) and the growth inhibition (at 50.0 µM) is reported as 98.7% (active).

Molecule CCCC/C=C1/CCC(CN(C)C)C1=O (configuration not stated) has a growth inhibition [1] of -2%, a growth inhibition [2] of 48% and a growth inhibition (at 50.0 µM) of 37.4%.

In the case of Cc1cc(C)nc(CCSS(=O)(=O)O)c1, the growth inhibition [1] is reported as -17%, the growth inhibition [2] is reported as 2% and the growth inhibition (at 50.0 µM) is reported as -0.95%.

CC(CCOP(=O)(O)OCCC(C)CC(C)(C)C)CC(C)(C)C (configuration not stated) gave a growth inhibition [1] of -9%, a growth inhibition [2] of 13% and a growth inhibition (at 50.0 µM) of 62.6%.

In the case of Oc1ccc(Cc2cccc(Br)c2)c(O)c1, the growth inhibition [1] is reported as -4%, the growth inhibition [2] is reported as 99% (active) and the growth inhibition (at 50.0 µM) is reported as 99.3% (active).

For CC(=O)N(C1=CC(=O)c2ccccc2C1=O)c1ccc(Cl)cc1, the growth inhibition [1] was 92% (active), the growth inhibition [2] was 98% (active) and the growth inhibition (at 50.0 µM) was 95% (active).

For O=C(/C=C(/Nc1ccccc1)C(=O)c1ccccc1)c1ccccc1, the growth inhibition [1] was 9%, the growth inhibition [2] was 96% (active) and the growth inhibition (at 50.0 µM) was 37.2%.

In the case of O=C(N/C(=C\c1ccc2c(c1)OCO2)c1nc2ccccc2s1)c1ccccc1, the growth inhibition [1] is reported as 1%, the growth inhibition [2] is reported as 98% (active) and the growth inhibition (at 50.0 µM) is reported as 97.9% (active).
